Laboratory results taken from the supplement of paper PMC7411054.
Unmarked numbers belong to inactive results.

Test system: HepG2-CANX-COX4
Experiment: phenotypically active (imaging signature differs from DMSO and reproducible) at any of 0.3-9 uM (binary (1 = active, 0 = inactive)); higher = active
Details: treatment time: 24 h
Outline: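 Live-cell features were measured per well and normalised to solvent control wells after fifteen gene-edited A549, HepG2 and WPMY1 reporter lines had been treated for 24 h at 0.3, 1, 3 or 9 µM in four wells each. A condition was deviating when ≥3 of 4 wells sat beyond the 95th percentile of control Euclidean distances. It was reproducible when the median replicate Pearson correlation exceeded the 95th percentile of non-replicates. Phenotypic activity demanded both.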

SMILES | phenotypically active
C/C(=C/c1ccc(C(=O)O)cc1)c1ccc2c(c1)C(C)(C)CCC2(C)C | 0
Cc1ccc(S(=O)(=O)/C=C/C#N)cc1 | 0
O=c1cc(-c2cccc3c2Sc2ccccc2S3)oc(N2CCOCC2)c1 | 1 (active)
CCCc1nc2c(C)cc(-c3nc4ccccc4n3C)cc2n1Cc1ccc(-c2ccccc2C(=O)O)cc1 [telmisartan] | 0
CC(C)CCN1c2nc(Nc3cc(F)c(O)c(F)c3)ncc2N(C)C(=O)C1C (stereo not drawn) | 1 (active)
COc1cc2nccc(Oc3ccc(NC(=O)NC4CC4)c(Cl)c3)c2cc1C(N)=O [lenvatinib] | 0
Nc1cc(C(F)(F)F)c(-c2cc(N3CCOCC3)nc(N3CCOCC3)n2)cn1 [buparlisib] | 1 (active)
Nc1ccn([C@@H]2O[C@H](CO)[C@@H](O)[C@H]2O)c(=O)n1 [Cytidine] | 0
OC(CCN1CCCCC1)(c1ccccc1)C1CCCCC1 (stereo not drawn) [trihexyphenidyl] | 0
COc1cc([C@@H]2c3cc4c(cc3[C@@H](O[C@@H]3O[C@@H]5CO[C@@H](C)O[C@H]5[C@H](O)[C@H]3O)[C@H]3COC(=O)[C@H]23)OCO4)cc(OC)c1O [etoposide] | 1 (active)
CCN1CCN(c2cc(-c3ccc(F)cc3)c3c(n2)CCCCCC3)CC1 [blonanserin] | 1 (active)
COc1cc2c(NC3CCN(C(C)C)CC3)nc(C3CCCCC3)nc2cc1OCCCN1CCCC1 | 1 (active)
COc1cc2ncn(-c3cc(OCc4ccccc4C(F)(F)F)c(C(N)=O)s3)c2cc1OC | 1 (active)
